Structures are written as SMILES. The panel holds about 83,000 compounds, 20% with a hit somewhere; the sample as a whole holds those more often.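 Negative percent growth values reflect cell death: -40 means 40% of the cells present at the start died, and -100 means all died.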 A number with no mark means an inactive call. Calls of active or inactive are those of the source. Rule for the calls: active = growth percent below 10; inactive = the rest.

Test systems include HCT-15 colon; HT29 colon; SNB-19 CNS; U251 CNS; PC-3 prostate; SK-MEL-5 melanoma; UACC-62 melanoma; LOX IMVI melanoma; SK-MEL-28 melanoma.
Holding throughout (experiment): NCI-60 one-dose screen, 48 h (100 = growth as untreated, 0 = no growth, -100 = all killed)
What all share (settings): 10 µM unless noted

With `C/C=C/C1=CN2C(=O)c3cc(OC4OC(C)C(NC)C(C)(O)C4O)c(C)cc3N=C[C@@H]2C1` (stereo not given in full), the growth with HCT-15 colon is 4.13% (active); with HT29 colon, 5.72% (active); in the assay with SNB-19 CNS, 14.7%; in the assay on U251 CNS it was 9.48% (active); with PC-3 prostate, 7.19% (active); with SK-MEL-5 melanoma, -51.3% (active). Moreover, the values for the growth with UACC-62 melanoma, in the assay on LOX IMVI melanoma and in the assay on SK-MEL-28 melanoma were -80.4% (active), -11.2% (active) and -24.2% (active), respectively.
Consider `OC(c1cc2cc(Br)ccc2c2cc(Br)ccc12)C1CCCCN1` (stereo not given), for which the growth in the assay with HCT-15 colon was -71.6% (active); in the assay with HT29 colon it was -82.5% (active); in the assay on SNB-19 CNS, -70.9% (active); in the assay on U251 CNS it was -94.5% (active); in the assay on PC-3 prostate it was -88.5% (active); in the assay with SK-MEL-5 melanoma, -1.27% (active). In addition, the growth was -79.4% (active) in the assay with UACC-62 melanoma, -62% (active) in the assay with LOX IMVI melanoma and -93.2% (active) with SK-MEL-28 melanoma.
As for `COc1ccc(Nc2ncccc2C(=O)NCc2cn(Cc3cccc(Oc4ccccc4)c3)nn2)cc1`, the growth in the assay on HCT-15 colon is 32.2%; in the assay with HT29 colon, 12.6%; with SNB-19 CNS, 61.2%; in the assay with U251 CNS, 46.2%; with PC-3 prostate it was 54.7%; in the assay on SK-MEL-5 melanoma, 16.3%. Further, the growth in the assay with UACC-62 melanoma is 35.3%; in the assay with LOX IMVI melanoma it was 47.7%; with SK-MEL-28 melanoma, 63.3%.
As for `COc1ccc(-c2cc(-c3ccccc3)nc(SCCCC(=O)NO)n2)cc1OC`, the growth was 16.5% in the assay with HCT-15 colon; 15.1% with HT29 colon; 20% in the assay with SNB-19 CNS; 1.87% (active) in the assay on U251 CNS; 13% in the assay with PC-3 prostate; -69.8% (active) in the assay with SK-MEL-5 melanoma. Also, the values for the growth in the assay with UACC-62 melanoma, in the assay with LOX IMVI melanoma and in the assay on SK-MEL-28 melanoma were -22.3% (active), -61.6% (active) and 21.5%, respectively.
As for `COC(=O)C(Sc1ccc(Cl)cc1)C1SC(=S)N(Cc2ccccc2)C1=O` (stereo not given), the growth is 73.9% in the assay on HCT-15 colon; 111% with HT29 colon; 92.6% with SNB-19 CNS; 90.3% in the assay with U251 CNS; 97.4% with PC-3 prostate; 101% in the assay with SK-MEL-5 melanoma. Also, the growth in the assay with UACC-62 melanoma was 99.1%; in the assay with LOX IMVI melanoma, 74.9%; in the assay with SK-MEL-28 melanoma, 109%.
As to `COc1ccc(-c2c(N)n[nH]c2-c2cc3c(c(OC)c2OC)OCO3)cc1`, the growth with HCT-15 colon was 101%; with HT29 colon it was 103%; in the assay with SNB-19 CNS, 104%; in the assay with U251 CNS it was 94.1%; in the assay with PC-3 prostate, 101%; in the assay on SK-MEL-5 melanoma, 110%. In addition, the growth in the assay with UACC-62 melanoma is 82.9%; in the assay with LOX IMVI melanoma it was 95%; in the assay with SK-MEL-28 melanoma, 104%.
For the compound `CCCCOc1ccc(/C=C2/SC(N3CCOCC3)=NC2=O)cc1OCC`, the growth is 98.6% in the assay on HCT-15 colon; 104% in the assay with HT29 colon; 90.8% in the assay with SNB-19 CNS; 95.2% in the assay on U251 CNS; 87.1% in the assay on PC-3 prostate; 98.7% with SK-MEL-5 melanoma. In addition, the growth with UACC-62 melanoma is 88.6%; in the assay with LOX IMVI melanoma, 89.1%; in the assay on SK-MEL-28 melanoma it was 97.4%.
Turning to `Cc1ccc2[nH]c(=O)c3c(c2c1)Oc1ncn2nc(-c4ccco4)nc2c1C3c1ccc(Cl)cc1` (stereo not given), the growth is 91.6% in the assay with HCT-15 colon; 101% in the assay with HT29 colon; 88.2% in the assay with SNB-19 CNS; 97.7% in the assay on U251 CNS; 93.7% with PC-3 prostate; 99% with SK-MEL-5 melanoma. Moreover, the growth in the assay with UACC-62 melanoma was 101%; in the assay with LOX IMVI melanoma it was 90.4%; in the assay with SK-MEL-28 melanoma, 103%.
On to `COc1cc(-c2nn(-c3cccc(NC(=O)c4ccc(Cl)c(C(F)(F)F)c4)c3)cc2-c2ccncc2)ccc1Cl`, for which the growth was 51.7% in the assay with HCT-15 colon; 50.1% in the assay with HT29 colon; 66% in the assay on SNB-19 CNS; 32.5% in the assay on U251 CNS; 18.6% with PC-3 prostate; 17.5% with SK-MEL-5 melanoma. The growth in the assay with UACC-62 melanoma is 32.8%; with LOX IMVI melanoma, 32.2%; in the assay on SK-MEL-28 melanoma, 41.6%.
As for `Cc1ccc(S(=O)(=O)NCCCNc2cc(-c3cn(C(C)(C)C)nc3-c3cccc(O)c3)ccn2)cc1`, the growth was 16.5% with HCT-15 colon; 12.8% in the assay with HT29 colon; 80% in the assay on SNB-19 CNS; 58.1% in the assay with U251 CNS; 39.6% in the assay on PC-3 prostate; 42.8% with SK-MEL-5 melanoma. The growth with UACC-62 melanoma was 66.8%; in the assay with LOX IMVI melanoma it was 13.5%; with SK-MEL-28 melanoma, 60.6%.
With `COc1cc(C(=O)/C=C/c2c(C)n([O-])c3ccc(C(F)(F)F)cc3[n+]2=O)cc(OC)c1OC`, the growth in the assay on HCT-15 colon was 86.1%; in the assay with HT29 colon it was 5.72% (active); in the assay on SNB-19 CNS, 90.9%; with U251 CNS it was 87.1%; in the assay on PC-3 prostate it was 91.8%; in the assay with SK-MEL-5 melanoma, 102%. The growth with UACC-62 melanoma is 91.4%; in the assay with LOX IMVI melanoma it was 88.4%; in the assay with SK-MEL-28 melanoma, 98.8%.
Regarding `O=C(NNC(=O)N1c2ccccc2C=Cc2ccccc21)c1ccccc1`, the growth is 101% in the assay on HCT-15 colon; 103% in the assay with HT29 colon; 100% with SNB-19 CNS; 109% in the assay with U251 CNS; 98.5% with PC-3 prostate; 104% in the assay on SK-MEL-5 melanoma. The growth was 101% in the assay with UACC-62 melanoma, 104% in the assay on LOX IMVI melanoma and 102% with SK-MEL-28 melanoma.
On to `COc1ccc(-n2c(-c3ccccc3)c(-c3ccccc3)c3c(SCC(=O)N/N=C/c4ccc(Cl)cc4)ncnc32)cc1`, for which the growth is 105% with HCT-15 colon; 94.4% with HT29 colon; 100% in the assay on SNB-19 CNS; 91.6% in the assay on U251 CNS; 83.3% in the assay with PC-3 prostate; 86.9% with SK-MEL-5 melanoma. Moreover, the growth in the assay with UACC-62 melanoma is 86.7%; in the assay with LOX IMVI melanoma it was 88.4%; with SK-MEL-28 melanoma it was 104%.
In the case of `CC(O)CN1CCCCC1` (stereo not given), the growth with HCT-15 colon was 107%; with HT29 colon, 92.3%; with SNB-19 CNS, 100%; in the assay with U251 CNS, 99.6%; in the assay with PC-3 prostate, 102%; with SK-MEL-5 melanoma it was 105%. Besides, the growth with UACC-62 melanoma is 101%; with LOX IMVI melanoma, 101%; with SK-MEL-28 melanoma, 109%.
Consider `O=S(=O)(NCCCNc1nccc(-n2ccc3cccnc32)n1)c1cccc(C(F)(F)F)c1`, for which the growth is 103% in the assay on HCT-15 colon; 111% in the assay on HT29 colon; 102% in the assay with SNB-19 CNS; 97.8% in the assay on U251 CNS; 103% in the assay on PC-3 prostate; 106% in the assay on SK-MEL-5 melanoma. Also, the growth is 98.8% in the assay with UACC-62 melanoma, 99.9% in the assay with LOX IMVI melanoma and 106% in the assay on SK-MEL-28 melanoma.

The values above are taken from PubChem BioAssay (NCI).
